Screens from PubChem.
Rows were chosen to be rich in hits. Some 19% of all compounds tested hit in one or more screens of this group.
KB-3-1 cytotox – kills parental KB-3-1 adenocarcinoma cells; KB-3-1 viability, CellTiter-Glo ATP luminescence, 72 h; Potency, µM (titrated, usually from 46.1 µM), actives largely listed as cytotoxic; 400,000 compounds, 1.4% hits; AID 1347075; note: nearly all actives have a fitted effect of over 60% in size
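Cells are dispensed, compounds pinned in, plates held at 37 °C for 72 h, then CellTiter-Glo is added and luminescence read after 10 minutes. Cell line: parental KB-3-1 in phenol-red-free DMEM, 10% FBS.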
KB-V1 cytotox – KB-V1 MDR subline cytotoxicity; Potency, µM (highest dose often 46.1 µM), most hits filed as cytotoxic; 400,000 compounds, 3.4% hits; KB-V1 MDR cells viability, CellTiter-Glo, 72 h; AID 1347076; note: nearly all actives have a fitted effect of over 60% in size
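Cytotoxicity toward P-gp-expressing KB-V1 cells was determined as loss of CellTiter-Glo luminescence after 72 h at 37 degrees C. Compounds were tested in quantitative HTS format across a concentration range, with curves fitted to normalized data.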
TDP1 cell CPT – DT40-hTDP1 cell growth loss with CPT; chicken DT40 Tdp1-/-;hTDP1 cells + 20 nM CPT, ATP luminescence, 48 h; Potency, µM (top dose mostly 46.2 µM), for inactives: top-dose activity change, negative = growth inhibition, actives largely listed as inhibitors; 420,000 compounds, 12% hits; AID 686979; note: nearly all actives have a fitted effect of over 55% in size
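Chicken DT40 Tdp1-/- cells stably complemented with human TDP1 were seeded at 400 cells/well in medium containing 20 nM camptothecin, exposed to pin-transferred compounds, and grown at 37 °C for at least 48 hr. Viability was read as ATP luminescence.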
HT1080 IDH1KD tx – kills HT-1080 cells with IDH1 knockdown; HT-1080 IDH1 knockdown viability, ATP luminescence, 48 h; Potency, µM (series often up to 46.1 µM), inactives show top-dose activity, negative = toxicity, most hits filed as cytotoxic; 360,000 compounds, 2% hits; AID 686971;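 note: 0% = DMSO wells and -100% = cell-free medium wells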
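% activity derives from luminescence (CellTiter-Glo), normalised to DMSO and no-cell wells. HT-1080-IDH1KD cells, 750/well, had 48 h compound exposure at 37 °C.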
HT1080NT lethal – kills 2HG-producing HT-1080-NT fibrosarcoma cells; HT-1080-NT fibrosarcoma viability, CellTiter-Glo ATP luminescence, 48 h; Potency, µM (highest dose often 46.1 µM), without a hit: at the top dose activity, negative = less viability, most hits filed as cytotoxic; 360,000 compounds, 1.6% hits; AID 686970;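 note: NT is the 2HG producing partner of a matched IDH1 knockdown line; 0% = DMSO-treated cells and -100% = media-only wells without cells; nearly all actives have a fitted effect of over 55% in size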
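Fibrosarcoma NT cells, 750 per well in 5% FBS RPMI, were exposed to compound for 48 hours. Viability: CellTiter-Glo luminescence.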
DT40 TDP1 no CPT – qHTS for Inhibitors of human tyrosyl-DNA phosphodiesterase 1 (TDP1): qHTS in cells in absence of CPT; DT40 Tdp1-/- hTDP1 cells, no CPT, ATP luminescence, 48 h; Potency, µM (highest dose often 46.2 µM), for the others: at the highest dose activity change, negative = growth inhibition, most hits filed as inhibitors; 420,000 compounds, 15% hits; AID 686978, 2013; note: nearly all actives have a fitted effect of over 55% in size
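Chicken DT40 Tdp1-/- cells stably complemented with human TDP1 were seeded at 400 cells/well with DMSO in place of 20 nM camptothecin. After compound pinning, cells grew at least 48 hr at 37 °C; viability read by CellTiter-Glo luminescence.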
Active calls of the source: *; i = inactive; ? = inconclusive; . = not tested or not shown; [ ] = remark or other dose. Calls come from the whole dose curve; as a rule, active = well fitted curve in the direction sought with a large enough effect; inconclusive = small, poorly fitted or top-dose-only effect, or another doubt; inactive = no such curve, though single readings can be large; an effect the other way counts as inactive or inconclusive. Unless noted, % is set by controls: 0 for no effect and ±100 for the full control effect; potency is the fitted concentration of half-maximal effect.

SMILES	KB-3-1 cytotox	KB-V1 cytotox	TDP1 cell CPT	HT1080 IDH1KD tx	HT1080NT lethal	DT40 TDP1 no CPT
Oc1ccc(Br)cc1/C=N/Nc1nc(N2CCCCC2)nc(N2CCOCC2)n1	?	i	15µM*	-3%	-2%	?
O=C(NCc1cccc(F)c1)c1ccc(-n2cnc3cccnc32)cc1	i	i	?	.	.	?
N#CCCn1c(-c2nonc2NC(=O)c2ccccc2Cl)nc2ccccc21	i	i	-15%	5%	4%	-23%
COCCNC(=O)C1(C)CCN(C(=O)c2cc(C(C)(C)C)nn2C)C1 (configuration not stated)	i	i	-25%	11%	?	-4%
Cc1cccc(-n2c(C)nnc2SCC(=O)NC(C)c2ccco2)c1 (configuration not stated)	i	i	-19%	.	.	-14%
CC(=O)Nc1ccc(-c2csc(NNC(=O)c3ccc(C)cc3)n2)cc1	i	i	13µM*	13%	5%	10µM*
COc1ccc(NC(=O)c2ccccc2NS(=O)(=O)c2ccc(CNC(C)=O)cc2)c(OC)c1	?	i	?	?	13µM*	?
O=C(COc1ccc(F)cc1)Nc1ccccc1C(=O)OCc1cc(=O)n2nc(C3CC3)sc2n1	i	i	?	.	.	?
Cc1noc(C)c1C(=O)Nc1nc2ccc(F)cc2s1	?	i	4%	0%	1%	-25%
CC(C)(C)c1ccccc1NC(=O)c1ccc2c(c1)SC1=NS(=O)(=O)CCN12	i	i	29µM*	3%	17%	?
O=c1[nH]c(CN2CCN(c3ccccc3)CC2)nc2scc(-c3ccccc3)c12	?	9.2µM*	13µM*	-1%	-5%	5.2µM*
Cc1ccc(/C=C/c2ccc3cccc(O)c3n2)s1	?	i	?	-22%	-21%	16µM*
COc1ccc(CCNC(=O)C2CCN(Cc3nc(-c4ccc(OC)c(OC)c4)oc3C)CC2)cc1OC	i	i	2%	.	.	?
Cn1c(=O)c(C(=O)Nc2ccccn2)c(O)c2ccccc21	18µM*	2.3µM*	?	-11%	-12%	?
COc1cc(NC(=O)CNc2cccc(S(=O)(=O)N3CCOCC3)c2)cc(OC)c1	i	?	?	-2%	-3%	?
COCC1CCN(C(=O)c2cc(COc3cc(C)c(Cl)c(C)c3)on2)C1 (configuration not stated)	i	i	?	4%	-1%	3%
Cc1c(C(=O)NCCc2ccc(S(N)(=O)=O)cc2)sc2nc3n(c(=O)c12)CCCC3	i	i	-3%	.	.	-13%
CN(C)CCCN(C(=O)c1cc2ccccc2oc1=O)c1nc2c(F)cccc2s1	i	i	-9%	2%	6%	-26%
CCOC(=O)C(C)N1c2cccc3cccc(c23)S1(=O)=O (configuration not stated)	i	i	-18%	-8%	-3%	-19%
O=C1c2ccccc2C(=O)N1CCCc1nc2ccccc2c(=O)n1Cc1ccco1	i	?	21µM*	-2%[9.24 µM]	3%	16µM*
CCCCNC(=O)C1(C)CCC(=O)N1CCc1c[nH]c2ccccc12 (configuration not stated)	i	?	1%	18%	?	-4%
Cc1ccc(-c2nc3cccc(C)n3c2Nc2ccc3c(c2)OCO3)o1	i	i	23µM*	.	.	?
CC(C)(CO)NCc1ccc(Br)cc1	i	i	21µM*	15%	3%	?
CC(=O)N1CCCc2cc(S(=O)(=O)N3CCCC3)ccc21	i	i	3%	11%	-1%	6%
CCc1cnc2c(c1SCC(=O)c1ccc(OC)cc1)c(=O)n(C)c(=O)n2C	i	i	12µM*	.	.	12µM*
SMILES	KB-3-1 cytotox	KB-V1 cytotox	TDP1 cell CPT	HT1080 IDH1KD tx	HT1080NT lethal	DT40 TDP1 no CPT
NC(=O)c1cc(-c2ccccc2)sc1NC(=O)CN1CCCCC1	i	i	21µM*	15µM*	?	23µM*
O=C(/C=C/c1ccccc1)NC(=S)NNC(=O)c1cnccn1	?	?	3.3µM*	?	-27%	5.8µM*
CC1CCN(c2nc3c(S(=O)(=O)c4ccccc4)nnn3c3ccsc23)CC1	i	i	-7%	.	.	-11%
COc1cc(/C=C/C(=O)Nc2cccc(S(=O)(=O)NC3=NCCCCC3)c2)ccc1OCC#N	i	i	?	?	?	26µM*
CN(C)c1ccc(-c2nnc(SCC(=O)NCc3ccco3)n2C)cc1	i	i	-8%	.	.	-18%
O=c1cc(-c2ccc(O)c(O)c2)oc2c1ccc1ccccc12	i	i	16µM*	-18%	12%[9.24 µM]	26µM*
Cc1cccc(NC(=O)c2ccc3c(Cl)c4c(nc3c2)CCCC4)n1	i	i	?	9%	5%	21µM*
COc1cccc(Nc2ncc3nc(-c4ccc(F)cc4)c(=O)n(CCC#N)c3n2)c1	.	.	14%	.	.	-25%
CCn1c(N2CCN(C(=S)NCCc3ccccc3)CC2)nc2ccccc21	i	?	?	10%	-8%	26µM*
Cc1ccc(S(=O)(=O)N2CCCC2CNC(=O)c2ccc3c(c2)OCO3)cc1 (configuration not stated)	i	i	?	-3%	-14%	18µM*
COC(=O)c1cc(OC)c(OC)cc1NC(=O)CN1CCCCC1	i	16µM*	1%	15%	26%	-18%
CCOc1ccccc1-n1c(SCC(=O)N2CCOCC2)nc2ccccc2c1=O	i	?	1%	10%	4%	-30%
CCOC(=O)Cn1cccc1-c1nc(-c2ccc(OC)cc2)c(-c2ccc(OC)cc2)s1	.	.	5%	.	.	1%
COc1ccc(-c2noc(CN(C)S(=O)(=O)c3ccccc3)n2)cc1OC	i	?	16µM*	24%	10%	?
Cc1ccc(CCNC(=O)c2ccc(CS(=O)(=O)c3ccc(Br)cc3)o2)cc1	i	i	0%	.	.	-2%
CCOc1ccc(NC(=O)Cn2c(=O)n(CC(=O)NCCc3ccccc3)c(=O)c3sccc32)cc1	.	.	-17%	.	.	-4%
Cc1c(Cl)c(=O)oc2cc(OC(C)C)ccc12	i	21µM*	2%	-2%	2%	1%
COc1ccc(C=C2CCC3C(=O)CCCC3(C)C2=O)cc1 (configuration not stated)	i	i	-1%	-11%	-8%	?
CCc1ccc(-c2cc(C(=O)NCc3ccccn3)c3ccccc3n2)cc1	i	?	?	4%	-1%	?
